Reference: PubChem BioAssay (Tox21)
Values joined by “and” are separate entries in the source; they are usually repeats but may differ in a detail not shown here. Identical values can stand only once. Records with an inconclusive call do not appear. A call without a number means that no potency is given here. More than one record can exist for a structure, and the calls need not agree. Active and inactive are the calls of the source. Calls follow the shape of the dose curve; as a rule, active = well fitted activation curve with a large enough effect in the repeat runs; inconclusive = weak or mixed curves; inactive = no such curve, though single readings can be large or run the other way.

Each molecule was assayed against Nuclear receptor subfamily 1 group I member 2 (Homo sapiens) (UniProt O75469) (assay: Human pregnane X receptor (PXR) small molecule agonists, qHTS assay (AID 1346982; also: nearly all actives have a fitted effect of over 35% in size)). Details: PXR-Luc HepG2, CYP3A4 luciferase reporter, 24 h; series mostly up to 92.4 µM; activation: at the top concentration.
Sequence of Nuclear receptor subfamily 1 group I member 2 (Homo sapiens) (O75469 whole entry, looked up): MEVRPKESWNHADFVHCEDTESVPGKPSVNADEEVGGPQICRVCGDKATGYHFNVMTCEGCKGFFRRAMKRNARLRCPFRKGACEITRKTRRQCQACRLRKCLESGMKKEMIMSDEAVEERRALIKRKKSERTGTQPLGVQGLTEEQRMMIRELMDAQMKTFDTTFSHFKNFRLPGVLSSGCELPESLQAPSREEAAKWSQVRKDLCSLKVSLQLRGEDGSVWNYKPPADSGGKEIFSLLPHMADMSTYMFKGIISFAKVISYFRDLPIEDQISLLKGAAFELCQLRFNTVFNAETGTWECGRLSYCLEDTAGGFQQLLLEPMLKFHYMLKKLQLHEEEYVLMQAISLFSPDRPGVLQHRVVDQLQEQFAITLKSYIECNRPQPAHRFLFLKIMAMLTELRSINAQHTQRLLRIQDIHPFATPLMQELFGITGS
Description: National Center for Advancing Translational Sciences [NCATS]
NIH Chemical Genomics Center [NCGC]
U.S. Environmental Protection Agency [EPA]
National Institutes of Environmental Health Sciences [NIEHS]
National Toxicology Program [NTP]
The human pregnane X receptor (hPXR) regulates the expression of several drug metabolizing enzymes and induction of these proteins is a major mechanism for developing drug resistance in cancer. One such key enzyme catalyzing the drug metabolism is cytochrome P450 3A4 (CYP3A4). Changes in CYP3A4 expression affect drug metabolism, thereby reducing the therapeutic efficacy and altering toxicological response to a drug and which finally causes adverse drug interaction. To screen Tox21 libraries for compounds that activate hPXR-mediated CYP3A4 gene expression, PXR-Luc HepG2 cells were used.
PXR-Luc HepG2 cells were dispensed at 2,000 per well in 5uL of assay medium containing 5% charcoal-stripped FBS into white solid bottom 1536-well plates (Corning Life Sciences, Corning, NY) using a Multidrop Combi (Thermo Scientific, Waltham, MA) dispenser. The assay plates were incubated at 37 C and 5% CO2 for 5hr, and then 23nL of compounds dissolved in DMSO and positive control were transferred using a Pintool station (Wako, San Diego, CA). The assay plates were incubated at 37C and 5% CO2 for 24hr. For luciferase read, 4uL of ONE-Glo reagent (Promega Corporation, Madison, WI) was added to each well of the assay plates using Flying Reagent Dispenser (FRD, Aurora Discovery, San Diego, CA) and incubated the assay plates at room temperature for 30min. The luminescence signal was quantified using a ViewLux plate reader (Perkin Elmer, Shelton, CT).
Potency is read from the fitted curve at half-maximal effect.

Row | Compound | activation | Potency
1 | Cc1ccc(O)c(C)c1 | -5.46% (inactive) | –
2 | CSc1nnc(C(C)(C)C)c(=O)n1N | – | inactive
3 | Sc1ccccc1 | 18.1% (inactive) | –
4 | c1ccc2c(c1)CCCC2 | – | inactive
5 | CN(C)NC(=O)CCC(=O)O | – | inactive
6 | OC[C@@H](O)[C@H]1O[C@@H]2O[C@H](C(Cl)(Cl)Cl)O[C@@H]2[C@H]1O | – | inactive
7 | OCc1ccco1 | – | inactive
8 | COC(C)(C)CCCC(C)C/C=C/C(C)=C/C(=O)OC(C)C (stereo not given) | – | 47.8 µM (active)
9 | COc1nc(NC(C)C)nc(NC(C)C)n1 | – | 30.7 µM (active) and 54.5 µM (active)
10 | Cc1cccc(C)c1NC(=O)CN1CCCC1=O | – | inactive
11 | Cc1ccc(N)cc1 | – | 4.35 µM (active) and 29.6 µM (active) and 27.3 µM (active)
12 | Clc1cnc(Oc2ccc(Oc3ncc(Cl)cc3Cl)cc2)c(Cl)c1 | – | inactive
13 | Nc1nc(N)nc(NC2CC2)n1 | – | inactive
14 | CCSC(=O)N1CCCCCC1 | – | inactive
15 | Cc1ccccc1N | – | inactive and 54.5 µM (active)
16 | C=C(C)C(=O)OCC(CC)CCCC (stereo not given) | – | inactive
17 | O=C(O)CCCc1ccc(N(CCCl)CCCl)cc1 | – | inactive
18 | CCCCC(CC)C(=O)Cl (stereo not given) | – | inactive
19 | CC(=O)C1CCOC1=O (stereo not given) | – | inactive
20 | N#CN=C(N)N | – | inactive

Row | Compound | activation | Potency
21 | CCCOC(=O)c1ccccc1C(=O)OCCC | – | inactive
22 | C=CCN=C=S | – | 55.7 µM (active) and inactive
23 | Nc1ncc([N+](=O)[O-])s1 | – | inactive
24 | Cc1cc(O)ccc1Cl | – | inactive
25 | Cl[C@H]1OCCO[C@@H]1Cl | – | inactive
26 | CCNc1nc(Cl)nc(NC(C)C)n1 | – | 67.8 µM (active) and 61.1 µM (active)
27 | Cc1ccc(N=C=O)cc1N=C=O | – | 60.9 µM (active) and inactive
28 | [N-]=[N+]=CC(=O)OC[C@H](N)C(=O)O | – | inactive
29 | CNC(=O)Oc1cccc2ccccc12 | – | 68 µM (active) and inactive
30 | Cc1cccc(N)c1C | – | 61.1 µM (active)
31 | CN(C)C(=O)Nc1cccc(C(F)(F)F)c1 | – | inactive
32 | CN(C)CCC#N | – | inactive
33 | O=S(=O)(O)OOS(=O)(=O)O | – | inactive
34 | O=C(O)c1cc(Oc2ccc(C(F)(F)F)cc2Cl)ccc1[N+](=O)[O-] | – | inactive and 61.4 µM (active)
35 | COP(=S)(OC)Oc1ccc(SC)c(C)c1 | – | 60.4 µM (active) and 37.6 µM (active)
36 | N#Cc1ccccn1 | – | inactive
37 | COS(=O)(=O)OC | – | inactive
38 | C=CC#N | – | inactive
39 | CN(C)C(=O)C(c1ccccc1)c1ccccc1 | – | inactive and 19.3 µM (active)
40 | CNC(=O)O/N=C/C(C)(C)S(C)=O (stereo not given) | 9.23% (inactive) | –
